# According to PubChem BioAssay (EPA / NIEHS):
# Records with an inconclusive call do not appear. Calls of active or inactive are those of the source. How the source made its calls: active means hit-call score of the fitted dose curve at least 0.9, where 1 is the maximum; inconclusive means response in the unintended direction; inactive means score below 0.9.
# Target: mouse Peroxisome Proliferator-activated Receptor gamma (PPARg), Pparg (gene 19016) (UniProt P37238)
# Test: ATG_mPPARg_XSP2: Attagene TRANS-FACTORIAL Multi-Species (XSP2) HepG2 Assay for mouse Peroxisome Proliferator-activated Receptor gamma (PPARg) (AID 2283830);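 further: hits are gains in reporter mRNA above DMSO so AC50 marks activation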
# Procedure: ATG_XSP2_multi-species_TRANS is a cell-based, multiplexed assay created by modifying the existing Attagene TRANS-FACTORIAL system to include a panel of nuclear receptors from some or all the following species: human (Homo sapiens), mouse (Mus musculus), frog (Xenopus laevis), zebrafish (Danio rerio), chicken (Gallus gallus), and turtle (Chrysemys picta). The […] format uses HepG2, a human liver cell line, with measurements taken at 24 hours after chemical dosing in a 24-well plate. Xsp2 included 3 nM 6-alpha-fluorotestosterone and 1.5 nM norgestrel to stimulate the androgen receptor.ATG_mPPARg_XSP2 is one of 29 assay components measured or calculated from the ATG_XSP2_multi-species_TRANS assay. It is designed to make measurements of mRNA induction, a form of inducible reporter, as detected with fluorescence intensity signals by Reverse transcription polymerase chain reaction (RT-PCR) and Capillary electrophoresis technology.The assay endpoint ATG_mPPARg_XSP2 was analyzed in the positive analysis fitting direction relative to DMSO as the negative control and baseline of activity. Using a type of inducible reporter, measures of mRNA for gain-of-signal activity can be used to understand the reporter gene at the transcription factor-level as they relate to the gene PPARg. Furthermore, this assay endpoint can be referred to as a primary readout, because this assay has produced multiple assay endpoints where this one serves a reporter gene function. To generalize the intended target to other relatable targets, this assay endpoint is annotated to the nuclear receptor intended target family, where the subfamily is non-steroidal.
# Human liver HepG2 cells are transiently transfected with multiple reporter transcription units (MRTUs) in 6-well plates using FuGene 6 reagent (Roche; 3 ml FuGene/1 mg DNA). The MRTU constructs are regulated by a cis-regulating element (promoter). […] A major difference between the CIS and TRANS system is that in CIS activities of endogenous TFs are measured, whereas the TRANS assay evaluates changes in activities of exogenous, chimeric NR-Gal4 proteins. […] At the end of 24 hour incubation, total RNA was isolated using TriZol reagent (Invitrogen). The isolated RNA is then reverse-transcribed using oligo(dT) primer and Mo-MLV reverse transcriptase (Invitrogen) with DNAse I (Ambion) treatment for 30 min. The one-tenth of the produced cDNA was amplified by PCR using Taq DNA polymerase (Invitrogen) and two reporter sequence-specific primers. The PCR products were fluorescently labeled by primer extension with 6-arboxyfluorescein (6-FAM) 5'-labeled reporter sequence-specific primer (2 min at 95 C, 20 s at 68 C and 10 min at 72 C) and these products were digested with 5U of HpaI (New England Biolabs) for 2h at 37 C. The fragments were purified using Qiaquick PCR columns (Qiagen), analyzed on an ABI 3130xL genetic analyzer (Applied Biosystems) with peak positions identified by using a set of X-rhodamine (ROX)-labeled MapMarker1000 molecular weight standards (BioVentures). The raw capillary electrophoresis data was processed using Attagraph software (Attagene).
# Chain of mouse Peroxisome Proliferator-activated Receptor gamma (PPARg), Pparg (gene 19016) (P37238 whole entry, looked up): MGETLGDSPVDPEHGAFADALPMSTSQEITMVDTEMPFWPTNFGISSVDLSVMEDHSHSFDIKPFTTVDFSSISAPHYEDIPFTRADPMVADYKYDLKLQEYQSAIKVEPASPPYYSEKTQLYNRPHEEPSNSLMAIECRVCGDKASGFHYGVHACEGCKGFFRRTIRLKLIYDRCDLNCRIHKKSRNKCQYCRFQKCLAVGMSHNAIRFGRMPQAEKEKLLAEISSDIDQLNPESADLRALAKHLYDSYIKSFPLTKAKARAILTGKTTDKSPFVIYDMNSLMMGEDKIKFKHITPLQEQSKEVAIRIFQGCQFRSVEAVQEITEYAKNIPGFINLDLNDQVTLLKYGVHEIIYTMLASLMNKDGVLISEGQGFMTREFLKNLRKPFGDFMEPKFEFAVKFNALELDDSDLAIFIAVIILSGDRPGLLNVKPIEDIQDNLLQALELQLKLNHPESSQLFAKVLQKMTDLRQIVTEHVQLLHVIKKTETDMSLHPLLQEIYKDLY
SMILES,AC50,outcome
C#CCOS(=O)OC1CCCCC1Oc1ccc(C(C)(C)C)cc1 (stereo not given),38 µM (active),
COP(=S)(OC)Oc1nc(Cl)c(Cl)cc1Cl,6.11 µM (active),
CON(C)C(=O)Nc1ccc(Cl)c(Cl)c1,,inactive
CCCC1COC(Cn2cncn2)(c2ccc(Cl)cc2Cl)O1 (stereo not given),100 µM (active),
CCCCOC(=O)c1ccccc1C(=O)OCCCC,100 µM (active),
COC(=O)N(OC)c1ccccc1COc1ccn(-c2ccc(Cl)cc2)n1,1.43 µM (active),
CCCCNC(=O)OCC#CI,25.6 µM (active),
OC(c1ccc(Cl)cc1)(c1cncnc1)c1ccccc1Cl (stereo not given),100 µM (active),
COc1ccc(C(c2ccc(OC)cc2)C(Cl)(Cl)Cl)cc1,,inactive
CCCCC(CC)COC(=O)c1ccccc1C(=O)OCC(CC)CCCC (stereo not given),9.14 µM (active),
CC(C)(C)c1ccc(CSc2cnn(C(C)(C)C)c(=O)c2Cl)cc1,2.2 µM (active),
CC(C)Oc1cc(-n2nc(C(C)(C)C)oc2=O)c(Cl)cc1Cl,24 µM (active),
C=CC1(C)OC(=O)N(c2cc(Cl)cc(Cl)c2)C1=O (stereo not given),29.5 µM (active),
CCOP(=S)(OCC)SCn1c(=O)oc2cc(Cl)ccc21,31.3 µM (active),
CCCN(CCC)c1c([N+](=O)[O-])cc(S(N)(=O)=O)cc1[N+](=O)[O-],,inactive
